In PubChem BioAssay AID588413 (Sanford-Burnham Center for Chemical Genomics, 2011):
The whole screen tested about 340,000 compounds, of which about 2,500 (0.74%) were called active.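 Rule for the calls: active = inhibition above about 55% (limit read from the data); inactive = the rest.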 What follows is part of a selection rich in actives, with near analogues and random picks from the rest.

assay: Gli-Sufu pathway antagonists, primary screen, luciferase luminescence, Sufu-KO-LIGHT cells, uHTS (AID 588413); conditions: Sufu-KO-LIGHT fibroblasts, Gli luciferase reporter luminescence; at 5 µM; active compounds read high;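 note: 0% = DMSO-treated cells and 100% = wells with medium but no cells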

SMILES	inhibition
CCOC(=O)c1ccccc1NC(=O)c1c(N)n(C)c(=O)[nH]c1=O	5.02% (inactive)
Cc1ccc(CN(Cc2cccnc2)C(=S)Nc2cc(Cl)ccc2C)cc1	12.8% (inactive)
CC1=Nn2c(nnc2-c2ccccc2)SC1	5.28% (inactive)
O=C(NC1CCc2ccccc21)C12CN(Cc3ccccc3)CC1C(c1cccc([N+](=O)[O-])c1)=NO2 (stereo not drawn)	6.88% (inactive)
CCN(CC(=O)Nc1ccc(OC)cc1)C(=O)CSCc1ccc(C)cc1	-9.04% (inactive)
CCCc1cc(=O)[nH]c(SCC(=O)c2cc(C)n(CCC)c2C)n1	1.52% (inactive)
Cc1ccc(-c2nc(CSCC(=O)NC3CCN(Cc4ccccc4)CC3)c(C)o2)cc1	67.4% (active)
Cc1ccc(-n2ncc3c2CCCC3NC(=O)c2cnccn2)cc1C (stereo not drawn)	20.6% (inactive)
CCOc1ccc(NS(=O)(=O)c2ccc(C)c(C(N)=O)c2)cc1	29.7% (inactive)
CC(=O)c1c(C)[nH]c(C(=O)OCC(=O)Nc2sc3c(c2C#N)CCCC3)c1C	69.3% (active)
Cc1ccccc1NC(=O)Cn1cc(C(=O)C2CC2)c2ccccc21	-3.91% (inactive)
Cc1ccc(NC(=O)c2cccc(S(=O)(=O)N3CCCc4ccccc43)c2)nc1	-3.22% (inactive)
CCN1/C(=C\c2ccc3ccccc3[n+]2CC)Sc2cc(C)ccc21	90% (active)
CCN(CC)CCNC(=O)c1ccc(NC(=O)c2cc(-c3ccncc3)nc3ccccc23)cc1	64.3% (active)
COc1cc(C)cc(CN2CCC(Cc3ccccc3)CC2)c1O	15.5% (inactive)
OCC1(Cc2ccccc2)CCN(Cc2cc3ccccc3o2)CC1	22.4% (inactive)
CCOC(=O)c1ccc(NC(=O)Cn2cnc3cc(C)c(C)cc32)cc1	65% (active)
CCOc1ccc(/C=C(/C#N)c2nnc(N3CCOCC3)n2-c2ccccc2)cc1OC	4.23% (inactive)
COc1c(O)ccc2c1CN1CCc3cc4c(cc3C1C2)OCO4 (stereo not drawn)	-25.1% (inactive)
N#C/C=C/N1CCN(Cc2ccc3c(c2)OCO3)CC1	1.76% (inactive)

SMILES	inhibition
COc1ccc(CNC(=O)CN(c2ccc(OC)c(Cl)c2)S(=O)(=O)c2ccc(C)cc2)cc1	-11.6% (inactive)
O=C(NCCCNC(=O)NC1CCCCC1)NC1CCCCC1	0.18% (inactive)
O=C(CCc1ccccc1)Nc1ccnn1C1CCN(Cc2ccc(OCCO)cc2)CC1	11.7% (inactive)
CCN(CC)C(CNC(=O)CSc1nnnn1-c1cccc(F)c1)c1ccco1 (stereo not drawn)	10% (inactive)
Cn1c(=O)c2c(nc(OCc3cccnc3)n2Cc2ccccc2)n(C)c1=O	8.04% (inactive)
S=C(Cc1ccc(Cl)cc1)N1CCOCC1	2.66% (inactive)
O=C(c1cc(COc2ccc(F)c(F)c2)on1)N1CCOCC1	-41.7% (inactive)
Cc1[nH]nc(-c2ccc(OCc3cnn(-c4ccccc4)c3)cc2O)c1Oc1ccc(Cl)cc1	4.97% (inactive)
Cc1cc(C)c(C)c(S(=O)(=O)Nc2cccnc2)c1C	1.03% (inactive)
CC(=O)c1cccc(NC(=O)c2cc(C)nn2-c2ccccc2)c1	5.19% (inactive)
COc1ccc(CCC(=O)c2ccc(OC)cc2)cc1	1.15% (inactive)
Cc1cccc(N2CC(C(=O)Nc3ccccc3N3CCCC3)CC2=O)c1C (stereo not drawn)	-3.8% (inactive)
CCOc1cccc(C(=O)Nc2cnn(Cc3ccccc3)c2)c1	-43.8% (inactive)
FC(F)(F)c1cccc(N/N=C/c2ccccc2)c1	2.85% (inactive)
COc1cccc(/C=N/Nc2ccc(S(=O)(=O)Nc3ccccc3C(=O)O)cc2[N+](=O)[O-])c1O	6.14% (inactive)
CC1(C)CC(=O)c2c(n(S(=O)(=O)c3ccccc3)c3ccc(NS(=O)(=O)c4ccccc4)cc23)C1	84.1% (active)
CCN(CC)S(=O)(=O)c1ccc(N(C)Cc2ccc(C(F)(F)F)cc2)nc1	17.7% (inactive)
Cn1c(=O)n(C)c2cc(NS(=O)(=O)c3ccc(F)cc3)ccc21	0.54% (inactive)
COC(=O)CNC(=O)c1cc(-c2ccncc2)nc2ccccc12	-8.23% (inactive)
Brc1c(CSc2nncc3ccccc23)nc2ccccn12	65% (active)

SMILES	inhibition
COc1ccc(OC)c(CNC(=O)C2CCCN(c3nc4ccccc4o3)C2)c1 (stereo not drawn)	1.69% (inactive)
O=C(Nc1ccccc1C(=O)Nc1ccncc1)c1ccc([N+](=O)[O-])cc1	-25.8% (inactive)
CC(=O)Nc1ccc(Nc2c3ccccc3nc3ccccc23)cc1	75% (active)
CCN(CC)CCCN=Cc1c(O)n(-c2ccc(C)cc2)c(=O)c2ccccc12	-0.11% (inactive)
COc1ccc(C(=O)NC2CC(C)(C)Cc3c2cnn3-c2ccccc2)c(OC)c1 (stereo not drawn)	14% (inactive)
CC(C)c1ccc(/C=C/C(=O)NCCCN2CCOCC2)cc1	-8.47% (inactive)
CCOc1cccc(/C=N/NC(=S)NCCN2CCOCC2)c1O	81.1% (active)
CCCn1c2ccccc2c2cnn(CC(=O)NCCCN3CCCCC3CC)c(=O)c21 (stereo not drawn)	12.7% (inactive)
O=C(Nc1ccccc1C(=O)NCC1CCCO1)c1ccccc1F (stereo not drawn)	-6.12% (inactive)
CC1(C)CC2CC(C)(CN2c2ncnc3ccc(Br)cc23)C1 (stereo not drawn)	62.2% (active)
COc1ccc(C2=NS(=O)(=O)N(C)C(C(=O)N3CCCCC3)=C2)cc1	14.7% (inactive)
CCOC(=O)[C@H]1[C@H]2COc3ccc(Cl)cc3[C@@H]2N2C(=O)c3cc(C)ccc3NC(=O)[C@@]12C	1.26% (inactive)
Cc1cnc(NC(=O)c2ccccn2)s1	-50.9% (inactive)
CCCn1cc(S(=O)(=O)c2ccc(C)cc2)c(=O)c2cc(OCC)ccc21	32.4% (inactive)
CCOC(=O)c1c(C)[nH]c2c1-c1ccccc1C(=O)C2=O	95.8% (active)
COc1cc2c(cc1OC)CN(CC(=O)Nc1ccc(F)cc1)CC2	9.09% (inactive)
CCC(NC(=O)C1CCCC1)c1ccc(C)cc1 (stereo not drawn)	-10.2% (inactive)
Cc1cccc(C(=O)OCC(=O)Nc2sc3c(c2C#N)CCC3)c1	-6.89% (inactive)
